PLK1 PBD block: qHTS for Inhibitors of PLK1-PDB (polo-like kinase 1 - polo-box domain): Primary Screen; hit rate 2.8% among 360,000; Potency, µM, for inactives: max response, negative = inhibition, actives largely listed as inhibitors; Serine/threonine-protein kinase PLK1 (Homo sapiens), P53350; Plk1 PBD binding of FITC phosphopeptide, fluorescence polarization; further: series mostly up to about 57 µM; on the % scale 0 is the no-effect control and ±100 the full control effect; nearly all actives have a fitted effect of over 65% in size
BRCA1 expr up: qHTS Assay to Identify Small Molecule Activators of BRCA1 Expression. MCF7-BRCA1-FFLuc reporter, luminescence, 48 h; response scale: scaled: vehicle 0%, 10 µM genistein 100%. Potency, µM (highest dose often 46.1 µM), for the others: at the top dose activation, hits mostly activators. hit rate 1.1% among 380,000. AID 624202, 2012; further: nearly all actives have a fitted effect of over 80% in size
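Luminescence from a BRCA1-driven firefly luciferase in MCF7 cells was the read-out, taken 15 min after substrate addition following 48 h compound exposure at 37 °C. Data were normalized to a 10 microM genistein control and DMSO vehicle.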
VDR inh: Inhibitors of the vitamin D receptor (VDR): qHTS | Vitamin D3 receptor (Homo sapiens), P11473 | VDR-SRC2-3 peptide fluorescence polarization, 2 h | Potency, µM, without a hit: max response, negative = inhibition, most hits filed as inhibitors | hit rate 0.93% among 400,000 | AID 504847, 2011; further: on the % scale 0 is the no-effect control and ±100 the full control effect
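Reagent solutions, kept cold and dark, are dispensed first; compounds are then pinned in at 23 nl, plates briefly spun, and incubated 2 h at ambient temperature. Inhibition of VDR–SRC2-3 peptide binding is read by fluorescence polarization.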
Tb PFK inh-1: qHTS Assay to Find Inhibitors of T. brucei phosphofructokinase. T. brucei PFK, ADP-Glo luminescence. Potency, µM (series often up to 57.5 µM), without a hit: at the highest dose activity, negative = inhibition, actives largely listed as inhibitors. AID 485367, 2010. ATP-dependent 6-phosphofructokinase (Trypanosoma brucei brucei), O15648. hit rate 0.17% among 330,000;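 further: 0% = uninhibited 1x PFK enzyme wells and -100% = no-enzyme wells; nearly all actives have a fitted effect of over 60% in size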
Target sequence (O15648 whole entry, looked up): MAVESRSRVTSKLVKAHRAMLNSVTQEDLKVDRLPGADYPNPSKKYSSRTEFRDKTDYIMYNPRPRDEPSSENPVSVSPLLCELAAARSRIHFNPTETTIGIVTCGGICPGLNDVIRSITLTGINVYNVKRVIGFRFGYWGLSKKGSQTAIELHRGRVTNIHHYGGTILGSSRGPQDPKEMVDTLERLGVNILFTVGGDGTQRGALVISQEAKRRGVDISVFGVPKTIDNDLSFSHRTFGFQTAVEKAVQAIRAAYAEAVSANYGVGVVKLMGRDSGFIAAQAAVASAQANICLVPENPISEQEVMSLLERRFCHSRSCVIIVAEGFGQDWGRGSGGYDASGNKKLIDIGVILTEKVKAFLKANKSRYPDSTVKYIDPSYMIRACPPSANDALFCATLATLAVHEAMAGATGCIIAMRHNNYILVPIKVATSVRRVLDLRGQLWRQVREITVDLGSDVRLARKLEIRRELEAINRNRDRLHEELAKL
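Compounds were pin-transferred as a titration series up to 57 uM into substrate buffer (0.5 mM F6P, 0.1 mM ATP, pH 8.0), then 1.25 nM PFK was added and reactions ran 45 min before ADP-Glo detection.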
Tb PFK KinaseGlo: Tb PFK orthogonal confirmatory assay using ATP depletion (Kinase-Glo Plus) as an alternative measure of Tb PFK activity: Hit Validation. Tb PFK enzyme, ATP depletion, Kinase-Glo Plus luminescence. AID 504636, 2011. hit rate 47% among 1,100. Potency, µM (series often up to 57.5 µM), inactives show at the top dose inhibition. shares compounds with Tb PFK inh-1; calls by dose curve; further: nearly all actives have a fitted effect of over 60% in size
Tb PFK inh-2: Inhibitors of T. brucei phosphofructokinase: Hit Validation; hit rate 41% among 1,100; purified T. brucei PFK, ADP-Glo luminescence, 45 min; shares compounds with Tb PFK inh-1; AID 504637, 2011; Potency, µM (titrated, usually from 57.5 µM), inactives show at the top dose activity change, negative = inhibition, usual class: inhibitors;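 further: plate controls were full PFK enzyme control for no effect and no enzyme control for full effect; nearly all actives have a fitted effect of over 60% in size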
* marks the source's active call; other numbers are inactive results; ! = not active in a repeat. Hits are enriched below; roughly 3.9% of the tested compounds scored in any of these assays. Unless noted, the call rests on the fitted dose curve; in most records, active means well fitted curve in the direction sought with a large enough effect; inconclusive means small, poorly fitted or top-dose-only effect, or another doubt; inactive means no such curve, though single readings can be large; an effect the other way counts as inactive or inconclusive. Potency means the concentration at half of the fitted maximal effect.

`Cc1cc(NC(=O)c2cccn(Cc3cccc([N+](=O)[O-])c3)c2=O)no1` gave VDR inh 10.2%.
Screening C=C[C@H]1CN2CC[C@@H]1C[C@H]2[C@@H](O)c1ccnc2ccccc12 returned VDR inh 1.5%.
Screening Cc1ccc(S(=O)(=O)N2[C@@H](c3ccccc3F)C(C(=O)O)=CC[C@H]2c2ccc(Cl)c(Cl)c2)cc1 returned PLK1 PBD block inconclusive, BRCA1 expr up 7.2%, VDR inh -2.6%, Tb PFK inh-1 26.9µM*, Tb PFK KinaseGlo 7.1% and Tb PFK inh-2 1.1%.
Screening COC(=O)c1ccc(-c2noc(CN(C)CCC3CCCCO3)n2)cc1 (centres undefined) returned PLK1 PBD block 0.5%, BRCA1 expr up 1.6%, VDR inh 0.9%, Tb PFK inh-1 inconclusive, Tb PFK KinaseGlo 3.5% and Tb PFK inh-2 inconclusive.
Screening CC(C)(O)C1O[C@H]2CC[C@@]3(C)[C@@](O)(CC[C@H]4Cc5c([nH]c6ccccc56)[C@@]43C)C2=CC1=O (some centres undefined) returned VDR inh -10.5%.
For CN1CCc2cc3c(cc2[C@@H]1[C@@H]1OC(=O)c2c1ccc1c2OCO1)OCO3 the results were VDR inh -2.1%.
COc1ccc(/C=C2/C(=O)NC(=O)N(C3CCCCC3)C2=O)cc1CSc1ccccn1 was read as Tb PFK inh-1 2.7%.
Screening Cc1ccc(-c2csc(Nc3ccc(S(N)(=O)=O)cc3)n2)o1 returned PLK1 PBD block inconclusive, BRCA1 expr up inconclusive, VDR inh -15.2%, Tb PFK inh-1 10.7µM*, Tb PFK KinaseGlo inconclusive and Tb PFK inh-2 inconclusive.
`O=C(c1ccc2c(c1)N(Cc1c(F)cccc1Cl)C(=O)c1ccccc1S2)N1CCC2(CC1)OCCO2` gave BRCA1 expr up 0.0% and VDR inh -13.7%.
`C=C1[C@@H](O)C2C=CC[C@H](C)C(=O)[C@@](C)(O)C=C[C@@H](OC(C)=O)[C@@]23C(=O)N[C@H](Cc2ccccc2)[C@@H]3[C@@H]1C` (some centres undefined) gave VDR inh 0.6%.
CC(C)NCC(O)COc1cccc2[nH]ccc12 (centres undefined) was read as VDR inh -1.4% and Tb PFK inh-1 -1.7%.
For CCN1C[C@]2(C)CC[C@H](OC)[C@]34C5C[C@@H]6CC[C@@](O)(C5C(=O)O6)C(C13)[C@@H](OC(=O)c1ccccc1)C24 the results were VDR inh 2.8%.
For C[C@H](NC(=O)[C@@H](N)Cc1ccc(O)cc1)C(=O)N[C@@H](Cc1ccccc1)C(=O)NCC(=O)N[C@@H](Cc1ccc(O)cc1)C(=O)N1CCC[C@H]1C(=O)N[C@@H](CO)C(N)=O the results were VDR inh 2.4%.
`CCN(C(=O)CN1CC=C(c2ccccc2)CC1)c1c(N)n(Cc2ccccc2)c(=O)[nH]c1=O` gave PLK1 PBD block -20.5%, BRCA1 expr up -0.5%, VDR inh -13.6% and Tb PFK inh-1 -3.4%.
`CCNC(=O)O/N=C(\C)c1sc(-c2ccc(Cl)cc2)nc1C` gave PLK1 PBD block inconclusive, BRCA1 expr up inconclusive, VDR inh -6.2% and Tb PFK inh-1 0.1%.
Nc1ncnc2c1ncn2[C@@H]1O[C@@H]2CO[P@](=O)(S)O[C@H]2[C@H]1O was read as VDR inh -1.8%.
CCCCC/C=C\C/C=C\C/C=C\C/C=C\CCCC(=O)NCCCl was read as VDR inh 27.3%.
CCN(C(=O)CN1CCN(c2ccc(O)cc2)CC1)c1c(N)n(Cc2ccccc2)c(=O)[nH]c1=O was read as PLK1 PBD block 26.7µM*, BRCA1 expr up 6.4%, VDR inh -29.1%, Tb PFK inh-1 inconclusive, Tb PFK KinaseGlo inconclusive and Tb PFK inh-2 inconclusive.
O=C(Nc1ccc(S(=O)(=O)NC2=NCCCCC2)cc1)c1ccc(Cl)c([N+](=O)[O-])c1 was read as PLK1 PBD block 4.2%, BRCA1 expr up -77.3%, VDR inh 13.9%, Tb PFK inh-1 inconclusive, Tb PFK KinaseGlo 13.5µM* and Tb PFK inh-2 inconclusive.
`O=C(c1ccccc1F)c1cn(Cc2ccccc2)c2ccccc12` gave PLK1 PBD block -1.0%, BRCA1 expr up 12.4%, VDR inh 5.5% and Tb PFK inh-1 -11.5%.
`COc1cccc(NC(=O)[C@@H](NC(=O)N2C[C@H]3C[C@@H](C2)c2cccc(=O)n2C3)C(C)C)c1` gave PLK1 PBD block -4.3%, BRCA1 expr up 0.4%, VDR inh -13.5% and Tb PFK inh-1 0.1%.
CN1CCc2cccc3c2C1Cc1ccc(O)c(O)c1-3 (centres undefined) was read as PLK1 PBD block 3.4%, BRCA1 expr up -39.3%, VDR inh 10µM*!, Tb PFK inh-1 4.26µM*, Tb PFK KinaseGlo 19µM* and Tb PFK inh-2 16.9µM*.
`C[C@@H]1CO1` gave VDR inh -2.6%.
`O=C(COC(=O)Cc1ccc(Cl)c(Cl)c1)NCc1ccco1` gave PLK1 PBD block -0.7%, BRCA1 expr up 11.3%, VDR inh 7.4%, Tb PFK inh-1 inconclusive, Tb PFK KinaseGlo 13.5µM* and Tb PFK inh-2 inconclusive.
Screening Cc1ccc(-n2c(O)c(/C=N/N3CCOCC3)c(=O)[nH]c2=S)cc1 returned PLK1 PBD block -7.7%, BRCA1 expr up -11.5%, VDR inh -13.2% and Tb PFK inh-1 2.4%.
`COc1cccc(CC(=O)N2CCN(Cc3cccc(Cl)c3)CC2)c1` gave PLK1 PBD block -4.1%, BRCA1 expr up -16.3%, VDR inh 2.2% and Tb PFK inh-1 -2.5%.
Screening CCCCCCC(C)(C)c1ccc([C@@H]2C[C@H](O)CC[C@@H]2CCCO)c(O)c1 returned VDR inh -2.1%.
`Cc1cc([N+](=O)[O-])nn1CCCC(=O)Nc1sc2c(c1C(N)=O)CCCC2` gave PLK1 PBD block 4.74µM*, BRCA1 expr up -10.9%, VDR inh 31.6µM*, Tb PFK inh-1 inconclusive, Tb PFK KinaseGlo 26.9µM* and Tb PFK inh-2 23.9µM*.
Screening CCCCCn1c(N)c(C(=O)NCc2cccs2)c2nc3ccccc3nc21 returned PLK1 PBD block -7.1%, BRCA1 expr up -23.7%, VDR inh inconclusive and Tb PFK inh-1 3.6%.
For CC(=O)N(C)Cc1ccc(C(=O)CCl)cc1 the results were PLK1 PBD block 5.32µM*, BRCA1 expr up 1.0%, VDR inh -19.4%, Tb PFK inh-1 inconclusive, Tb PFK KinaseGlo 2.39µM* and Tb PFK inh-2 3.01µM*.
COc1ccc([N+](=O)[O-])cc1CSc1ccccn1 was read as PLK1 PBD block inconclusive, BRCA1 expr up -9.9%, VDR inh -25.9% and Tb PFK inh-1 -0.5%.

Screening data from PubChem.
